# In PubChem BioAssay:
# Calls of active or inactive are those of the source.
# Experiments:
# Albumin (Bos taurus) = Albumin (Bos taurus) (UniProt P02769); assay: bovine serum albumin binders on microarray, profiling panel, artefact control for SMM control protein annotation, biochemical, small-molecule microarray, Alexa647 label, 635/667 nm fluorescence (AID 1118); conditions: BSA-A647 binding, fluorescence 635 nm, higher = more signal;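 note: score merges 667 nm emission intensity and signal-to-noise per printed compound spot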
# [1] = small-molecule microarray binders of probe aXIP, primary screen, biochemical, NeuroSMM set, 635/667 nm fluorescence (AID 1119); conditions: higher = more signal, called active from +8 up or from −8 down;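 note: probe is the protein aXip251-270 applied at 1 µg/mL to compound-printed slides; binding of probe to printed compounds measured as 667 nm fluorescence plus signal to noise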
# [2] = small-molecule binders of probe aNOTCH3, primary screen, biochemical, small-molecule microarray, 635/667 nm fluorescence (AID 1120); conditions: higher = more signal;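 note: probe is a biotin-tagged antibody raised against NOTCH3 rather than NOTCH3 protein; score merges spot fluorescence near 667 nm with spot signal to noise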
# [3] = small-molecule binders of probe aNOTCH2, primary screen, biochemical, small-molecule microarray, 635/667 nm fluorescence (AID 1121); conditions: higher = more signal;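 note: score merges feature fluorescence read at 667 nm with its signal to noise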
# [4] = target: Carbonic anhydrase 2 (Homo sapiens) (UniProt P00918); assay: CAII small-molecule binders, profiling panel, biochemical, small-molecule microarray, Alexa647-labelled CAII (AID 1122); conditions: CAII-A647 binding fluorescence, higher = more signal
# [5] = COS7 lysate on small-molecule microarray, probe aHis, 635 nm (AID 1123); conditions: COS7 cell lysate, fluorescence, higher = more signal;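 note: z-score combines 667nm fluorescence intensity with signal-to-noise per printed compound spot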
# [6] = compound binding in COS7 lysate, probe aLAP1, primary screen, cell lysate, small-molecule microarray (AID 1124); conditions: probe aLAP1, fluorescence, higher = more signal;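 note: lysate comes from COS7 cells expressing LAP1 and is applied at 0.3 µg/mL; score merges spot fluorescence near 667 nm with signal-to-noise over triplicate slides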
# Sam68 (KHDRBS1) = assay: Sam68 small-molecule binders, primary screen, biochemical, small-molecule microarray, 635 nm fluorescence (AID 1125); conditions: small-molecule microarray binding, higher = more signal;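 note: score merges 667 nm channel intensity with signal to noise over triplicate slides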
# [7] = tested on: Chordin-like protein 2 (CHRDL2); assay: CHRDL2 small-molecule binders, primary screen, biochemical, small-molecule microarray, 635 nm fluorescence (AID 1126); conditions: small-molecule microarray binding, fluorescence 635 nm; higher = more signal;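 note: printed compound slides probed with Chrdl2 protein at 4 µg/mL for 1 h at 4 C; score merges 667 nm emission intensity with signal to noise over three replicate slides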
# [8] = target: Concanavalin-A (Canavalia ensiformis) (UniProt P02866); assay: ConA small-molecule binders, primary screen, artefact control for SMM control protein annotation, biochemical, small-molecule microarray, Alexa647 label, 635 nm (AID 1127); conditions: ConA-A647 binding fluorescence, higher = more signal;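 note: z combines 667 nm emission intensity with signal-to-noise across three replicate slides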
# Chain of Concanavalin-A (Canavalia ensiformis) (P02866 whole entry, looked up): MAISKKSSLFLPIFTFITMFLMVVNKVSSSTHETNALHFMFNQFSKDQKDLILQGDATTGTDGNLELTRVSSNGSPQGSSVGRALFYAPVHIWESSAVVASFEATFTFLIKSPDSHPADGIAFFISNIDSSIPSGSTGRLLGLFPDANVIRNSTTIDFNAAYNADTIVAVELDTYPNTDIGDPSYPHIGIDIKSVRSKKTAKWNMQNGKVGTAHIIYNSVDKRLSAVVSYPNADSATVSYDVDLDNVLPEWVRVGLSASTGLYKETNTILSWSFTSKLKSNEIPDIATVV
# Chain of Albumin (Bos taurus) (P02769 whole entry, looked up): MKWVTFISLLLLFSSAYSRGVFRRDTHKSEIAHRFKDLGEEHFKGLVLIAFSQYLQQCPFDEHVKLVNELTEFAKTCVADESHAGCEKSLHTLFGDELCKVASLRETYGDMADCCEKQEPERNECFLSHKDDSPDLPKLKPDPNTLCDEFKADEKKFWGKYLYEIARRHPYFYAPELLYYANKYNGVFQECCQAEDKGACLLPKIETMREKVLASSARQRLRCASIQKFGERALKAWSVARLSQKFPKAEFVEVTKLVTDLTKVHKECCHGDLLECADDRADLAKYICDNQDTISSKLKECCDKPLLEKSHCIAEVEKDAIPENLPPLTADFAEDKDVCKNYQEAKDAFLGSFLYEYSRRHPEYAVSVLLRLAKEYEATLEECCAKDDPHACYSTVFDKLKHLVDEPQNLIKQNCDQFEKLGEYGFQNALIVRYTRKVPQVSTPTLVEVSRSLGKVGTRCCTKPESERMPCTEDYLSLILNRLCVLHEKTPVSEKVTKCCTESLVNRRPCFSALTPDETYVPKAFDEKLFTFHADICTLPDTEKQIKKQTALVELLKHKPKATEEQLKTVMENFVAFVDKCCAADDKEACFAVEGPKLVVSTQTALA
SMILES,composite z-score (Albumin (Bos taurus)),composite Z-score [1],composite z-score [2],composite z-score [3],composite z-score [4],composite z-score [5],composite z-score [6],composite z-score (Sam68 (KHDRBS1)),composite z-score [7],composite z-score [8]
C=CCNC(=O)[C@H]1[C@@H]2C(=O)O[C@@H](c3ccccc3)[C@@H](c3ccccc3)N2[C@@H](c2ccc(O)cc2)[C@]12C(=O)N(C(=O)OCCOC)c1ccc(C#CC3(O)CCCCCC3)cc12,0.624,0.282 (inactive),0.207,-0.0519,0.39,1.08,-0.0714,1.23,-0.233,0.915
[N-]=[N+]=Nc1ccccc1[C@@H]1OC(c2ccc(OCCCO)cc2)=N[C@]1(CCS(=O)(=O)c1ccccc1)C(=O)NCc1ccccc1,0.976,1.08 (inactive),0.752,0.38,0.749,2.86,0.48,1.29,-0.612,1.11
Cc1cc(C)c(C(O)C2C=CC3C(=O)N(c4ccccc4)C(=O)C3N2Nc2ccc([N+](=O)[O-])cc2)c(C)c1 (stereo not given),1.06,-0.909 (inactive),0.418,0.149,0.643,2.79,0.893,1.3,-0.224,1.19
C=CC[C@]1(C(=O)N2CCOCC2)N=C(c2ccc(OCCCO)cc2)O[C@H]1c1ccccc1CN=[N+]=[N-],0.971,0.0707 (inactive),0.533,0.0402,0.385,2.92,1.64,1.29,-0.321,1.15
COC(=O)[C@@]1(Cc2ccccc2)[C@H]2c3cc(C(=O)N4CCCC4)n(Cc4ccccc4)c3C[C@H]2CN1C(=O)c1ccccc1,0.76,0.689 (inactive),0.591,0.302,0.637,2.36,-0.0361,0.5,-0.883,0.914
COCCCNC(=O)[C@@H]1c2ccccc2C(=O)N(Cc2cc(F)cc(C(F)(F)F)c2)[C@H]1c1ccc(CO)cc1,-0.146,0.147 (inactive),-0.388,-0.0826,0.761,-0.838,-0.438,-1.24,-1.24,-0.265
CC(C)(C)OC(=O)CC[C@@]1(C(=O)N2CCCCC2)N=C(c2ccc(OCCCO)cc2)O[C@@H]1c1ccccc1N=[N+]=[N-],0.943,-0.15 (inactive),0.4,0.127,0.775,2.94,1.58,1.29,0.142,1.17
COC(=O)C(CC#Cc1ccc2c(c1)[C@]1(C(=O)N2)[C@H](C(=O)N2CCc3cc(OC)c(OC)cc3C2)[C@H]2C(=O)O[C@H](c3ccccc3)[C@H](c3ccccc3)N2[C@@H]1c1ccc(O)cc1)C(=O)OC,-1.1,-0.0536 (inactive),0.233,0.0273,0.326,1.64,-0.137,1.29,1.25,1.16
C=CCC(OC(C)=O)[C@@H]1[C@@H](N(Cc2ccc(-c3ccccc3)cc2)C(=O)Cc2ccc(OC)cc2)c2cc(OCCCO)ccc2N1C(=O)c1ccc(-c2ccccc2)cc1 (stereo not given in full),-0.146,-0.427 (inactive),0.268,0.0224,0.204,-0.0315,0.394,-0.323,0.268,-0.781
CCN(CC)c1ccc(N2CC=CC34O[C@@H]5/C=C\CCCOC(=O)C5[C@H]3C(=O)N(CCCCCO)[C@@H]4C2=O)cc1 (stereo not given in full),0.567,0.226 (inactive),-0.402,-0.198,0.342,-0.343,0.0397,-1.83,-1.2,-0.518
C=CCOC(=O)[C@@H]1[C@H]2C(=O)O[C@H](c3ccccc3)[C@H](c3ccccc3)N2[C@H](c2ccc(OCCOC(=O)[C@@H]3C[C@@H]4C(=O)N5CCC[C@H]5C(=O)N4[C@@H]3c3cccc(OCCO)c3)cc2)[C@@]12C(=O)Nc1ccc(I)cc12,0.226,-0.244 (inactive),-0.055,-0.101,0.0553,1.34,0.167,1.29,1,1.14
CCOC(=O)C[C@H]1[C@H](OC(=O)c2ccccc2-c2ccccc2)[C@@H](NC(=O)c2ccccc2)c2cc(OCCCO)ccc2N1C(=O)Cc1ccc(OC)cc1,-0.261,-0.0282 (inactive),-0.0055,0.669,-0.0956,0.428,0.368,-0.0802,0.0666,0.588
CCCNC(=O)[C@@H]1c2ccccc2C(=O)N(CC23CC4CC(CC(C4)C2)C3)[C@H]1c1ccc(CO)cc1,0.472,0.39 (inactive),0.0702,0.0521,0.395,1.98,0.12,1.29,0.781,1.09
NC(=O)NCC#Cc1ccc2c(c1)[C@]1(C(=O)N2)[C@H](c2ccc(O)cc2)N2[C@H](c3ccccc3)[C@H](c3ccccc3)OC(=O)[C@H]2[C@@H]1C(N)=O,-0.624,0.251 (inactive),-0.279,0.104,0.263,0.409,-0.0995,-0.144,-0.162,-0.608
